# Results taken from the supplement of paper PMC6897291.
# “And” between values parts separate entries of the source, which are not always exact repeats. Equal entries are not always repeated. Structures can show the parent of a compound that is named as a salt.
# Legend:
# [1] = test system: U-2932; assay: growth inhibition by drug alone (1 - RLU/untreated control) (fraction); higher = stronger inhibition; conditions: 177Lu-lilotomab satetraxetan 0 ug/ml
# Procedure, shortened: (§1)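 A radiolabelled anti-CD37 antibody conjugate (~600 MBq/mg) was applied for 18 h at 0.5 µg/ml to RIVA and 1 µg/ml to U-2932 cells, with untreated cells run alongside. All cells were washed and seeded at 3,000 cells/well onto library-printed plates at 10/100 nM (RIVA) or 10/1,000 nM (U-2932). Growth inhibition was based on RealTime-Glo luminescence compared with untreated no-drug wells. Daily reads began on day 3 after 1 h at 37°C, with each value being 1 − RLU/mean of the 48 such wells on that plate.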
# [2] = test system: RIVA; assay: as above; conditions: 177Lu-lilotomab satetraxetan 0 ug/ml
# Procedure, shortened: as §1
# [3] = test system: U-2932; assay: growth inhibition by drug plus 177Lu-lilotomab satetraxetan (1 - RLU/untreated control) (fraction); higher = stronger inhibition; conditions: 177Lu-lilotomab satetraxetan 1 ug/ml
# Procedure, shortened: as §1
# [4] = test system: RIVA; assay: as above; conditions: 177Lu-lilotomab satetraxetan 0.5 ug/ml
# Procedure, shortened: as §1
Compound,"growth inhibition by drug alone ([1]; 10 nM, time (day): 3)","growth inhibition by drug alone ([1]; 10 nM, time (day): 4)","growth inhibition by drug alone ([1]; 10 nM, time (day): 5)","growth inhibition by drug alone ([1]; 10 nM, time (day): 6)","growth inhibition by drug alone ([1]; 1000 nM, time (day): 3)","growth inhibition by drug alone ([1]; 1000 nM, time (day): 4)","growth inhibition by drug alone ([1]; 1000 nM, time (day): 5)","growth inhibition by drug alone ([1]; 1000 nM, time (day): 6)","growth inhibition by drug alone ([2]; 10 nM, time (day): 3)","growth inhibition by drug alone ([2]; 10 nM, time (day): 4)","growth inhibition by drug alone ([2]; 10 nM, time (day): 5)","growth inhibition by drug alone ([2]; 10 nM, time (day): 6)","growth inhibition by drug alone ([2]; 100 nM, time (day): 3)","growth inhibition by drug alone ([2]; 100 nM, time (day): 4)","growth inhibition by drug alone ([2]; 100 nM, time (day): 5)","growth inhibition by drug alone ([2]; 100 nM, time (day): 6)","growth inhibition by drug plus 177Lu-lilotomab satetraxetan ([3]; 10 nM, time (day): 3)","growth inhibition by drug plus 177Lu-lilotomab satetraxetan ([3]; 10 nM, time (day): 4)","growth inhibition by drug plus 177Lu-lilotomab satetraxetan ([3]; 10 nM, time (day): 5)","growth inhibition by drug plus 177Lu-lilotomab satetraxetan ([3]; 10 nM, time (day): 6)","growth inhibition by drug plus 177Lu-lilotomab satetraxetan ([3]; 1000 nM, time (day): 3)","growth inhibition by drug plus 177Lu-lilotomab satetraxetan ([3]; 1000 nM, time (day): 4)","growth inhibition by drug plus 177Lu-lilotomab satetraxetan ([3]; 1000 nM, time (day): 5)","growth inhibition by drug plus 177Lu-lilotomab satetraxetan ([3]; 1000 nM, time (day): 6)","growth inhibition by drug plus 177Lu-lilotomab satetraxetan ([4]; 10 nM, time (day): 3)","growth inhibition by drug plus 177Lu-lilotomab satetraxetan ([4]; 10 nM, time (day): 4)","growth inhibition by drug plus 177Lu-lilotomab satetraxetan ([4]; 10 nM, time (day): 5)","growth inhibition by drug plus 177Lu-lilotomab satetraxetan ([4]; 10 nM, time (day): 6)","growth inhibition by drug plus 177Lu-lilotomab satetraxetan ([4]; 100 nM, time (day): 3)","growth inhibition by drug plus 177Lu-lilotomab satetraxetan ([4]; 100 nM, time (day): 4)","growth inhibition by drug plus 177Lu-lilotomab satetraxetan ([4]; 100 nM, time (day): 5)","growth inhibition by drug plus 177Lu-lilotomab satetraxetan ([4]; 100 nM, time (day): 6)"
COc1ccc(-c2ccc3c(N4CCOCC4)nc(N4C[C@@H](C)O[C@@H](C)C4)nc3n2)cc1CO,0.119,0.133,0.0721,0.0015,0.602,0.481,0.389,0.407,0.0903,0.0995,0.0433,-0.131,0.104,0.122,0.0472,-0.0784,0.0319,0.069,0.0942,0.161,0.496,0.409,0.361,0.434,–,–,–,–,–,–,–,–
O=C(/C=C/c1cccnc1)NCCCCC1CCN(C(=O)c2ccccc2)CC1,–,–,–,–,–,–,–,–,0.983,0.983,0.982,0.979,0.981,0.982,0.982,0.98,0.909,0.859,0.812,0.758,0.984,0.985,0.986,0.988,0.991,0.991,0.99,0.99,0.99,0.99,0.991,0.991
C/C(=C\C(=O)Nc1ccccc1C(=O)O)c1ccc2ccccc2c1,–,–,–,–,–,–,–,–,–,–,-0.0819 and -0.194,-0.258 and -0.514,–,–,–,–,-0.0301 and -0.033,–,0.025 and 0.0323,–,-0.0817 and -0.0426,–,–,0.0333 and 0.0305,–,–,–,–,–,–,–,–
COc1ccc(CNC(=O)Nc2ncc([N+](=O)[O-])s2)cc1,-0.00788,-0.00166,0.0195,0.136,0.0779,0.0745,0.0965,0.0679,-0.12,-0.122,-0.158,-0.156,0.108,0.0378,-0.00577,-0.0255,-0.0555,-0.0169,0.0364,0.187,0.116,0.138,0.159,0.289,–,–,–,–,–,–,–,–
Nc1cccc2c1C(=O)N(C1CCC(=O)NC1=O)C2=O (stereo not drawn) [Pomalidomide],–,–,–,–,–,–,–,–,-0.0396,-0.0278,-0.0766,-0.254,-0.0764,-0.115,-0.132,-0.196,0.0211,0.034,0.0448,0.147,0.233,0.391,0.414,0.472,0.434,0.529,0.549,0.555,0.439,0.414,0.434,0.443
CCC(CC)CC1(C(=O)Nc2ccccc2SC(=O)C(C)C)CCCCC1,–,–,–,–,–,–,–,–,-0.0908,-0.101,-0.128,-0.174,-0.0374,-0.15,-0.166,-0.178,0.00638,0.0745,0.111,0.2,-0.0639,-0.00533,0.0344,0.206,0.496,0.541,0.564,0.567,0.369,0.456,0.462,0.476
COc1ccc(S(=O)(=O)Nc2cccnc2Nc2ccc(O)cc2)cc1,–,–,–,–,–,–,–,–,-0.0856,-0.157,-0.215,-0.37,-0.353,-0.364,-0.406,-0.581,-0.0595,0.0116,0.0522,0.105,0.896,0.923,0.934,0.956,0.454,0.511,0.525,0.533,0.416,0.502,0.51,0.5
Nc1ccccc1NC(=O)c1ccc(CNc2nccc(-c3cccnc3)n2)cc1 [Mocetinostat (MGCD0103)],–,–,–,–,–,–,–,–,-0.0534,-0.0971,-0.0989,-0.142,0.358,0.254,0.208,0.152,-0.0242,-0.00346,0.0145,0.11,0.876,0.893,0.907,0.934,0.466,0.553,0.579,0.576,0.681,0.692,0.705,0.7
COc1cc2/c(=N/c3ccc(Br)cc3F)nc[nH]c2cc1OCC1CCN(C)CC1 [Vandetanib (Zactima)],–,–,–,–,–,–,–,–,-0.203,-0.201,-0.23,-0.529,-0.273,-0.353,-0.318,-0.441,-0.0662,-0.0404,-0.009,0.0527,-0.276,-0.164,-0.119,-0.041,0.331,0.49,0.516,0.535,0.268,0.377,0.373,0.355
C[C@@H]1CCN(C(=O)CC#N)C[C@@H]1N(C)c1ncnc2[nH]ccc12,–,–,–,–,–,–,-0.0604 and -0.0478,–,–,–,–,-0.145 and -0.158,–,–,–,-0.23 and -0.152,-0.0798 and -0.0527,–,–,–,-0.1 and -0.107,–,–,–,0.396 and 0.421,0.461 and 0.516,0.484 and 0.536,0.5 and 0.538,0.367 and 0.379,0.424 and 0.434,0.412 and 0.435,0.396 and 0.419
COc1ncc(-c2ccc3nccc(-c4ccnnc4)c3c2)cc1NS(=O)(=O)c1ccc(F)cc1F,–,–,–,–,–,–,–,–,0.856,0.892,0.918,0.933,0.898,0.925,0.943,0.953,0.744,0.769,0.769,0.768,0.908,0.958,0.976,0.982,0.897,0.937,0.952,0.961,0.937,0.963,0.97,0.975
O=C(O)c1ccc2cc(-c3ccc(O)c(C45CC6CC(CC(C6)C4)C5)c3)ccc2c1,–,–,–,–,–,–,–,–,0.00625,0.0377,-0.0188,-0.334,-0.285,-0.127,-0.181,-0.353,0.108,0.127,0.182,0.221,0.737,0.802,0.838,0.847,0.642,0.675,0.699,0.702,0.404,0.512,0.518,0.526
C[C@@H](O[C@H]1OCCN(Cc2n[nH]c(=O)[nH]2)[C@H]1c1ccc(F)cc1)c1cc(C(F)(F)F)cc(C(F)(F)F)c1 [Aprepitant (MK-0869)],-0.0806,-0.0554,-0.0486,0.0358,-0.0765,-0.0282,-0.0265,-0.0573,-0.223,-0.258,-0.291,-0.358,-0.233,-0.342,-0.277,-0.366,-0.142,-0.123,-0.143,-0.121,-0.075,0.0386,0.0779,0.19,–,–,–,–,–,–,–,–
CNC(=O)c1ccc(N2C(=S)N(c3ccc(C#N)c(C(F)(F)F)c3)C(=O)C2(C)C)cc1F [MDV3100 (Enzalutamide)],–,–,–,–,–,–,–,–,0.0909,0.0471,0.0315,-0.246,-0.0634,-0.143,-0.144,-0.21,0.0217,0.0789,0.128,0.16,0.0172,0.0892,0.116,0.182,0.559,0.587,0.59,0.602,0.519,0.555,0.553,0.556
N#Cc1c(O)c2c(-c3ccc(-c4ccccc4O)cc3)csc2[nH]c1=O,–,–,–,–,–,–,–,–,0.017,-0.0012,-0.079,-0.317,-0.44,-0.357,-0.367,-0.39,0.00586,0.0777,0.105,0.108,0.0618,0.0835,0.123,0.191,0.57,0.613,0.615,0.612,0.402,0.488,0.487,0.49
O=C1c2ccccc2-c2nc3nonc3nc21,–,–,–,–,–,–,–,–,-0.0244,-0.0693,-0.283,-0.811,-0.571,-0.488,-0.554,-0.831,0.0325,0.0601,0.0603,0.0121,0.496,0.527,0.536,0.582,0.417,0.519,0.528,0.542,0.116,0.288,0.31,0.332
Nc1nc(Cl)nc2c1ncn2[C@@H]1O[C@H](CO)[C@@H](O)[C@@H]1F [Clofarabine],–,–,–,–,–,–,–,–,-0.085,-0.0539,-0.15,-0.383,0.384,0.685,0.781,0.827,0.00886,0.0897,0.102,0.0953,0.925,0.961,0.977,0.985,0.51,0.568,0.575,0.586,0.872,0.923,0.943,0.959
Cc1nc(-c2ccc(OCC(C)C)c(C#N)c2)sc1C(=O)O [Febuxostat (Uloric)],–,–,–,–,–,–,–,–,0.0707,0.00437,-0.101,-0.473,0.158,0.082,0.0362,-0.046,0.0457,0.0731,0.0564,0.0873,-0.0156,0.0704,0.0056,-0.0613,0.368,0.506,0.513,0.525,0.42,0.463,0.463,0.45
CO[C@@H](C(=O)N1Cc2[nH]nc(NC(=O)c3ccc(N4CCN(C)CC4)cc3)c2C1)c1ccccc1,–,–,–,–,–,–,–,–,-0.0286,-0.0311,-0.0917,-0.234,0.138,0.0638,0.148,0.29,0.00406,0.0748,0.116,0.142,0.398,0.469,0.53,0.634,0.555,0.594,0.603,0.604,0.514,0.615,0.685,0.776
COc1cccc2c1C(=O)c1c(O)c3c(c(O)c1C2=O)C[C@@](O)(C(=O)CO)C[C@@H]3O[C@H]1C[C@H](N)[C@@H](O)[C@H](C)O1 [Epirubicin Hydrochloride],–,–,–,–,–,–,–,–,–,–,–,–,–,–,–,–,0.24,0.323,0.39,0.484,0.965,0.977,0.982,0.986,0.734,0.792,0.829,0.863,0.887,0.93,0.949,0.967
